Reference: PubChem BioAssay AID489036 (National Center for Advancing Translational Sciences (NCATS), 2010)
Results filed as inconclusive are left out. Unmarked numbers belong to inactive results. Calls of active or inactive are those of the source. Calls come from the whole dose curve; as a rule, active = well fitted inhibition curve with a large enough effect; inconclusive = small, poorly fitted or top-dose-only effect, or effect the other way; inactive = flat fitted curve, though single readings scatter.

Experiment: VP16 selectivity assay for inhibitors of ROR gamma transcriptional activity
Conditions: Drosophila Schneider Gal4-VP16 UAS-luciferase reporter, 20 h; series mostly up to 92.2 µM; activity change, negative = inhibition: at the top concentration
Excerpt: NIH Molecular Libraries Probe Production Network [MLPCN] NIH Chemical Genomics Center [NCGC] MLPCN Grant: R03 DA026211-01 Assay Provider: Dan Littman, New York University Assay Overview: The retinoic acid-related orphan receptor (ROR) gamma is a transcription factor that has a central role in the differentiation of Th17 cells, a subset of T helper cells that secrete the inflammatory cytokines IL-17, IL-17F, and IL-22. Th17 cells have been implicated in graft versus host disease, autoimmune disease and asthma. ROR gamma is induced in naive T helper cells in the presence of TGF-beta combined with IL-6, IL-21, or IL-23, and thereafter directs the expression of the Th17 lineage cytokines. To identify nonspecific inhibitors, a Drosophila Schneider cell line was stably transfected with two vectors: a gene expressing a fusion of the Gal4 DNA binding domain and VP16 transactivation domain under the control of the metallothionine promoter and a Photinus luciferase reporter regulated by the Gal4 binding site enhancer, UAS. […] Small molecule inhibitors that inhibit components common to the RORgt and VP16 assays, such as the Gal4 DNA binding domain or the UAS luciferase reporter, will be active in both assays and thus scored as nonspecific.
Assay Protocol Summary: For screening, 600 cells in 4 uL/well were dispensed into white solid 1536-well plates (Grenier) using a solenoid-based dispenser. Following transfer of 23 nL compound or DMSO vehicle by a pin tool, the plates were incubated 1 hr at ambient temperature, and 1 uL/well copper sulfate (700 uM final concentration) was added. The plates were centrifuged 15 s at 1000 RPM and incubated 20 hr at ambient temperature. After addition of 1.5 uL Photinus luciferase detection reagent, the plates were incubated 10 min at ambient temperature and then read by an ViewLux (Perkin Elmer) to detect luminescence.

SMILES | Potency | activity change, negative = inhibition
COc1cc(OC)c(C(CC(=O)N2CC(C)CC(C)C2)c2ccc3c(c2)OCO3)c(OC)c1 (stereo not given) | 22.9 µM (active) | –
COc1cc(O)c(C(CC(=O)N2CCOCC2)c2ccc3c(c2)OCO3)c(OC)c1 (stereo not given) | – | 21.6%
COc1cc(O)c(C(CC(=O)N2CCCC(CO)C2)c2ccc3c(c2)OCO3)c(OC)c1 (stereo not given) | – | -18.2%
CCOc1ncccc1C(=O)OCC(=O)Nc1ccc(-c2nc3ccc(C)cc3s2)cc1 | 2.57 µM (active) | –
COc1ccccc1C(CC(=O)N1C[C@H](C)C[C@H](C)C1)c1ccccc1 (stereo not given in full) | 32.3 µM (active) | –
COc1cc(O)c(C(CC(=O)N2CCCC(C)C2)c2ccc3c(c2)OCO3)c(OC)c1 (stereo not given) | – | 10.9%
COc1cc(O)c(C(CC(=O)N2CCCC(C)C2)c2cccc3ccccc23)c(OC)c1 (stereo not given) | – | -28.4%
Cc1nn(-c2cc(C)c3ccccc3n2)c2c1C1C(C2)C1(C)C (stereo not given) | 22.9 µM (active) | –
COCC1CCCCN1C(=O)c1cc(COc2ccc3ncccc3c2)on1 (stereo not given) | 16.2 µM (active) | –
COc1cc(OC)c2c(c1)OC(=O)CC2c1ccc2c(c1)OCO2 (stereo not given) | – | -14.3%
CC1CCCN(C(=O)CC(c2ccc3c(c2)OCO3)c2ccc(O)cc2O)C1 (stereo not given) | – | -16.7%
COc1cc(O)c(C(CC(=O)N2CCCC2)c2ccc3c(c2)OCO3)c(OC)c1 (stereo not given) | – | -4.65%
CCOc1ccc(-c2cc(CCCC(=O)NCc3cccnc3)no2)cc1 | 2.88 µM (active) | –
COc1cc(O)c(C(CC(=O)N2CCC(c3ccccc3)CC2)c2ccc(OC)c(OC)c2)c(OC)c1 (stereo not given) | – | -1.5%
COc1cc(O)c(C(CC(=O)N2CCC(C)CC2)c2ccc(C)cc2)c(OC)c1 (stereo not given) | – | 11.5%
COc1cc(O)c(C(CC(=O)N2CCC(C)CC2)c2ccc3c(c2)OCO3)c(OC)c1 (stereo not given) | inactive | –
COc1cc(O)c(C(CC(=O)N2CC(C)NC(C)C2)c2ccc3c(c2)OCO3)c(OC)c1 (stereo not given) | – | 1.93%
COc1cc(O)c(C(CC(=O)N2CCCC(C(=O)N3CCCCC3)C2)c2ccc3c(c2)OCO3)c(OC)c1 (stereo not given) | – | 6.67%
COCOc1cc(OC)cc(OC)c1C(CC(=O)N1CC(C)CC(C)C1)c1ccc2c(c1)OCO2 (stereo not given) | 45.7 µM (active) | –
CCCCNC(=O)CC(c1ccc2c(c1)OCO2)c1c(O)cc(OC)cc1OC (stereo not given) | – | -10.5%

SMILES | Potency | activity change, negative = inhibition
COc1cc(O)c(C(CC(=O)N2CCC(c3ccccc3)CC2)c2ccc(C)cc2)c(OC)c1 (stereo not given) | – | -9.66%
COc1cc(O)c(C(CC(=O)N2CCC[C@@H](C)C2)c2ccc3c(c2)OCO3)c(OC)c1 (stereo not given in full) | inactive | –
COc1cc(O)c(C(CC(=O)N2CC(C)CC(C)C2)c2ccc(O)cc2)c(OC)c1 (stereo not given) | – | 12.5%
COc1ccc(C(CC(=O)N2CCCC(C)C2)c2ccccc2)cc1 (stereo not given) | – | -64.7%
COc1ccc(CNC(=O)[C@H](Cc2ccccc2)NC(=O)C2CCN(C(=O)[C@@H]3CCCN3C(=O)OC(C)(C)C)CC2)cc1 | – | -1.94%
COC(=O)c1ccc(OCC(=O)c2ccc(O)cc2O)cc1 | 2.04 µM (active) | –
CCOC(=O)Cn1c(CN2CCc3ccccc3C2)nc2c1c(=O)n(C)c(=O)n2C | 5.12 µM (active) | –
CC1CCCN(C(=O)CC(c2ccc3c(c2)OCO3)c2ccc3ccccc3c2O)C1 (stereo not given) | – | -13%
COc1ccc(-c2c[n+]3c(n2-c2ccc(C)cc2)CCCCC3)cc1 | 5.12 µM (active) | –
COc1cc(O)c(C(CC(=O)N2CCCC(c3nc4ccccc4o3)C2)c2ccc3c(c2)OCO3)c(OC)c1 (stereo not given) | – | -23%
COc1cc(O)c(C(CC(=O)N(Cc2ccccc2)Cc2ccccc2)c2ccc3c(c2)OCO3)c(OC)c1 (stereo not given) | – | -7.83%
COc1cc(OC)c(C(CC(=O)N2CCCC(C)C2)c2ccc3c(c2)OCO3)c(OC)c1 (stereo not given) | 51.2 µM (active) | –
C[C@H]1O[C@@H](O[C@H]2[C@@H](O)C[C@@H](O[C@H]3[C@@H](O)C[C@H](O[C@H]4CC[C@@]5(C)[C@H](CC[C@@H]6[C@@H]5CC[C@]5(C)[C@@H](C7=CC(=O)OC7)CC[C@]65O)C4)O[C@@H]3C)O[C@@H]2C)C[C@H](O)[C@@H]1O | – | -3.54%
COc1cc(OC)c(C(CC(=O)N2CCCC(C)C2)c2ccc3c(c2)OCO3)c(OCc2ccccc2)c1 (stereo not given) | 12.9 µM (active) | –
C=C1Nc2c(-c3ccc(F)cc3)cnn2C(N)=C1c1ccccc1 | 0.288 µM (active) | –
Cc1ccc(C)c(/C=N/n2cc(-c3ccccc3)[nH]c2=S)c1 | 20.4 µM (active) | –
COc1cc(C)nc(-n2nc(C)cc2OC)n1 | 14.4 µM (active) | –
COc1cc(O)c(C(CC(=O)N2CCCC(C(=O)c3ccccc3)C2)c2ccc3c(c2)OCO3)c(OC)c1 (stereo not given) | – | 4.06%
COc1cc(O)c(C(CC(=O)N2CCC(c3ccccc3)CC2)c2ccc3c(c2)OCO3)c(OC)c1 (stereo not given) | inactive | –
COc1cc(O)c([C@H](CC(=O)N2CC(C)CC(C)C2)c2ccc3c(c2)OCO3)c(OC)c1 (stereo not given in full) | – | -28.7%
